# Measurements reported in PubChem BioAssay AID2705 (National Center for Advancing Translational Sciences (NCATS), 2010).
# The list shows a part of the results. Records with an inconclusive call do not appear. Active and inactive are the calls of the source. Calls come from the whole dose curve; as a rule, active = well fitted inhibition curve with a large enough effect; inconclusive = small, poorly fitted or top-dose-only effect; inactive = flat fitted curve, though single readings scatter.
# Target: Dual specificity tyrosine-phosphorylation-regulated kinase 1A (Homo sapiens) (UniProt Q13627)
# Experiment: Assay for Inhibitors of Dual-Specificity Tyrosine-(Y)-Phosphorylation Regulated Kinase 1A (Kinase-Glo assay)
# Conditions: recombinant DYRK1A, Kinase-Glo ATP depletion luminescence
# Description: NIH Molecular Libraries Probe Production Centers Network [MLPCN] NIH Chemical Genomics Center [NCGC] MLSCN Grant: 1R03MH084827-01 PI Name: Tom Misteli NCGC Assay Overview: The CMGC group of protein kinases which includes CDK-like kinases (Clk) and Dyks are essential kinases found in all eukaryotes. Clks have been implicated to play a role in the regulation of alternative splicing; while Dyrks, in particular over expression of Dyrk1A, has been linked to diseases as Down syndrome (DS; OMIM 190685) and Alzheimer disease (AD; OMIM 104300). Among the members of the CMGC group, the Clks and the Dyrks are very closely related therefore to determine validity and selectivity of an active compound observed in the CLK4 qHTS screen (AID:1770), a bioluminescent counter-screen against Dyrk1A was developed. In addition, potent and selective compounds against Dyrk1A were identified to further assess the role of this enzyme in DS and AD. Dyrk1A (Invitrogen, cat # PV3785) was assayed using ATP and DYRKtide (AnaSpec, cat# 62698) as substrates. Promega Kinase-Glo (cat# V6712) technology was used to detect the residual ATP following kinetic reaction. The Kinase-Glo Plus contains Ultra-Glo [5] luciferase and D-luciferin which generates a bioluminescence signal from the remaining ATP. No enzyme and harmine (Sigma, cat # 286044-1G), a compound shown to inhibit Dyrks were used as a positive control; while DMSO treatment was used as a negative control.
# NCGC Assay Protocol Summary: Two uL/well of substrate solution (8uM Dyrktide, 2uM ATP, 25mM Tris-HCl pH 7.5, 10mM MgCl2 , 0.5mM EGTA, 5mM cystein, 0.01% Triton X-100 final concentration) was dispensed into 1536-well assay plates (Greiner, solid white, medium-binding plates) with Aurora Discovery BioRAPTR Flying Reagent Dispenser (FRD, Beckton-Dickenson). Compound solution (23 nL) was transferred to the assay plate using Kalypsys pin tool equipped with a 1536-pin tool. One uL/well enzyme solution (5nM Dyrk1A, 25mM Tris-HCl pH7.5, 10mM MgCl2, 0.5mM EGTA, 5mM cystein, 0.01% Triton X-100 final concentration) was then added using FRD yielding a total kinase reaction volume of 3uL/well. After 2 hours of room temperature incubation, 3uL Kinase-Glo detection reagent was added for a final assay volume of 6uL/well. The plates were spun for 30 seconds (1000 rpm) and incubated at ambient temperature for 2 minutes followed by a luminescence read using Perkin Elmer ViewLux plate reader at 3 seconds exposure time and 2x binning.
row,Structure (SMILES),Potency
1,Cc1nc(C)c(-c2ccc3ncnc(NCc4ncc[nH]4)c3c2)s1,5190 nM (active)
2,CN(Cc1cncn1C)c1ncnc2ccc(-c3ccc4c(c3)OCO4)cc12,2600 nM (active)
3,Cc1nc(CNc2ncnc3ccc(-c4ccc5c(c4)OCO5)cc23)cs1,292 nM (active)
4,c1coc(CCNc2ncnc3ccc(-c4ccc5c(c4)OCO5)cc23)c1,164 nM (active)
